From PubChem BioAssay
Hits are enriched below; roughly 3.3% of the tested compounds scored in any of these assays.
PfG6PD inh – PfG6PD enzyme inhibitors, primary screen, biochemical, fluorescence intensity, uHTS. PfGluPho enzyme, NADPH resazurin-diaphorase fluorescence. inhibition, % at 20 µM. actives 0.78% (n = 350,000). AID 504690, 2011;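 active = inhibition reaching at least a set limit at 20 µM in the primary screen, cut at about 59% in these data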
PfM18AAP inh – PfM18AAP inhibitors, malaria aminopeptidase, primary screen, biochemical, QFRET, recombinant enzyme; actives 1.2% (n = 290,000); AID 1822, 2009; H-Glu-NHMec fluorogenic cleavage; M18 aspartyl aminopeptidase (Plasmodium falciparum 3D7); inhibition, % at 7.35 µM;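 active = inhibition above the campaign mean inhibition over all tested compounds plus 3 SD, cut at about 28% in these data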
UHRF1 MBD2 ctr – UHRF1 methylated DNA binding inhibitors, primary screen, counter-screen for MBD2 inhibitor project, biochemical, TR-FRET, human UHRF1, single concentration. actives 0.75% (n = 370,000). E3 ubiquitin-protein ligase UHRF1 (Homo sapiens), Q96T88. UHRF1 binding to methylated oligo. inhibition, % at 4.4 µM. AID 687016, 2013;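 also: UHRF1 SRA domain binding a hemimethylated CpG hairpin DNA probe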
Target sequence (Q96T88 whole entry, looked up, the tested form may be a part): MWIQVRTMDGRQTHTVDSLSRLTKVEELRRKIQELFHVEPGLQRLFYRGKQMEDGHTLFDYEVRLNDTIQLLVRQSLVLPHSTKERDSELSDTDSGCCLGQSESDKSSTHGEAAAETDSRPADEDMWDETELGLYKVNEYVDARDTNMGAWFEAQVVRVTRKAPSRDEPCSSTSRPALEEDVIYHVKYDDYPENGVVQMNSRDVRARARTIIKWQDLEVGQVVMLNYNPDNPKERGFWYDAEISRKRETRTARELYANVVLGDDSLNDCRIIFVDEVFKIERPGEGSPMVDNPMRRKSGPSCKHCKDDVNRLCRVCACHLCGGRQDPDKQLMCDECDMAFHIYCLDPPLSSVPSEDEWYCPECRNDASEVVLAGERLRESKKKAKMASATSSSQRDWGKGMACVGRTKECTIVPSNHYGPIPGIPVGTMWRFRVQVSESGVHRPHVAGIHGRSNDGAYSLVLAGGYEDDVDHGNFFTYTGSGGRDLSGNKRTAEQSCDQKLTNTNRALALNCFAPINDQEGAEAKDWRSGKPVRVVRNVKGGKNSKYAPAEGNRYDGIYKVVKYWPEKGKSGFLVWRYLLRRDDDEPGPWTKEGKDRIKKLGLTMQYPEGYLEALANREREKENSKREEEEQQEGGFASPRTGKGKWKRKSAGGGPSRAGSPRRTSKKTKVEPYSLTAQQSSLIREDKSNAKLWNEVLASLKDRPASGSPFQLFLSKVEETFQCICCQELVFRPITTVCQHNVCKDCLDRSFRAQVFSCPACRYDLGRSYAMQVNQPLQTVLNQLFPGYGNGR
PRMT1 inh – PRMT1 methyltransferase inhibitors, primary screen, biochemical, fluorescence polarization; Protein arginine N-methyltransferase 1 (Homo sapiens), Q99873; recombinant PRMT1, activity-based probe fluorescence polarization; inhibition, % at 2.79 µM; actives 1.3% (n = 370,000); AID 652257, 2013;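 active = inhibition above about 21% made by adding two undisclosed values, limit read from the data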
MBD2 DNA inh – inhibitors of MBD2 binding to methylated DNA, primary screen, biochemical, TR-FRET, DNA-binding domain, human; Methyl-CpG-binding domain protein 2 (Homo sapiens), Q9UBB5; MBD2 binding to methylated oligonucleotide; inhibition, % at 4.4 µM; actives 0.31% (n = 370,000); AID 686964, 2013; in the data active = inhibition above about 13%
UHRF1 DNA bind – UHRF1 methylated DNA binding inhibitors, counter-screen for MBD2 inhibitor project, biochemical, TR-FRET, human UHRF1. UHRF1 binding to methylated oligonucleotide. AID 720530, 2013. shares compounds with MBD2 DNA inh. actives 25% (n = 1,000). inhibition, % at 4.4 µM;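 also: UHRF1 SRA domain binding a labeled hemimethylated CpG hairpin DNA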
MBD2 confirm – inhibitors of MBD2 binding to methylated DNA, confirmation, biochemical, TR-FRET, DNA-binding domain, human; shares compounds with MBD2 DNA inh; TR-FRET MBD2-DBD binding to methylated oligonucleotide; inhibition, % at 4.4 µM; actives 26% (n = 1,000); in the data active = inhibition above about 14%
Of the large screens only hits and unclear results are named; the others gave an inactive call (follow-up assays come after a bar, where shown). Rule as the data show it, unless noted: active = inhibition above about 21%; inactive = the rest.

CN(Cc1cn(Cc2cccc(Cl)c2)nn1)C1CN(Cc2cn(Cc3cccc(Cl)c3)nn2)S(=O)(=O)C1 (stereo not drawn)	MBD2 DNA inh 14.4 (no result: PfG6PD inh, PfM18AAP inh) | UHRF1 DNA bind inactive | MBD2 confirm inactive
OCC1(CCOc2ccccc2)CCN(CCCn2cccn2)CC1	MBD2 DNA inh 13 | UHRF1 DNA bind inactive | MBD2 confirm inactive
Cc1occc1C(=O)NNS(=O)(=O)c1ccc(Cl)cc1	none
O=C(NCC1CCN(C(=O)C(=O)c2cccs2)CC1)c1ccc2c(c1)CCO2	MBD2 DNA inh 19 (no result: PfG6PD inh, PfM18AAP inh) | UHRF1 DNA bind inactive | MBD2 confirm inactive
CCOC(=O)c1c(/N=C/c2cccc([N+](=O)[O-])c2O)sc2c1CCC2	none
COc1cc(/C=C(\C#N)C(=O)NCC2CCCO2)c([N+](=O)[O-])cc1OC (stereo not drawn)	PfM18AAP inh 30, UHRF1 MBD2 ctr 21, MBD2 DNA inh 14 | UHRF1 DNA bind inactive | MBD2 confirm inactive
COc1cccc(NC(=O)Nc2nnc(Cc3ccc(F)cc3)s2)c1	MBD2 DNA inh 34 | UHRF1 DNA bind inactive | MBD2 confirm inactive
NC(=O)C1=C(N)c2ccccc2C1c1ccccc1 (stereo not drawn)	MBD2 DNA inh 32 (no result: PfM18AAP inh) | UHRF1 DNA bind inactive | MBD2 confirm inactive
Cc1ccc(S(=O)(=O)Oc2ccccc2[N+](=O)[O-])cc1	MBD2 DNA inh 14 (no result: PfM18AAP inh) | UHRF1 DNA bind inactive | MBD2 confirm inactive
CCOC(=O)CC(c1ccc(N)cc1)n1c(C)ccc1C (stereo not drawn)	none
O=C(CSc1nnc(NC(=O)c2ccco2)s1)Nc1ccc2c(c1)OCCO2	none
C/C(=N\NC(=O)c1nc2ccccn2c1C)c1cccc([N+](=O)[O-])c1	MBD2 DNA inh 58 | UHRF1 DNA bind inactive | MBD2 confirm inactive
CCOC(=O)N(C)c1c(CC)nc2c(OCCOc3ccccc3)cccn12	none (no result: PfG6PD inh, PfM18AAP inh)
CN1CCC(N2CCN(C3CN(Cc4cn(Cc5cccc(C(F)(F)F)c5)nn4)S(=O)(=O)C3)CC2)CC1 (stereo not drawn)	UHRF1 MBD2 ctr 22.7, MBD2 DNA inh 14.5 (no result: PfG6PD inh, PfM18AAP inh) | UHRF1 DNA bind inactive | MBD2 confirm inactive
Cc1ccc(C(=O)NCc2ccc3c(c2)OCO3)c(Cl)c1	UHRF1 MBD2 ctr 22.4, MBD2 DNA inh 14.9 (no result: PfM18AAP inh) | UHRF1 DNA bind inactive | MBD2 confirm inactive
Cc1ccc(-c2nc3ccc(C)cn3c2CC2CCCCC2)cc1	UHRF1 MBD2 ctr 22, MBD2 DNA inh 13 (no result: PfG6PD inh, PfM18AAP inh) | UHRF1 DNA bind inactive | MBD2 confirm inactive
O=C(NCc1ccccc1Cl)O[C@H]1CC[C@@]23CCCN2C(=O)CCC[C@H]3C1	none (no result: PfG6PD inh, PfM18AAP inh)
COC(=O)c1cc(=O)nc(NN=C(C)C)s1	none (no result: PfG6PD inh, PfM18AAP inh)
Cc1ccc(NC(=O)CN(C)c2ccc(S(=O)(=O)N3CCCC3)cn2)cc1	none
Cc1nnc(SCC(=O)Nc2ccc(N(C)C)cc2)n(N)c1=O	MBD2 DNA inh 13.1 | UHRF1 DNA bind inactive | MBD2 confirm inactive
CNC(=O)[C@@]1(Cc2ccccc2)C=C[C@@H](C)N1C(C)=O	none (no result: PfM18AAP inh)
CC(C)(C)c1cc[n+](-c2[nH]c(=O)sc2/C=N/NC(=O)c2ccccc2[O-])cc1	none
CC(C)NC(=O)C(=O)NCC(c1ccc2c(c1)OCO2)N1CCOCC1 (stereo not drawn)	UHRF1 MBD2 ctr 28, MBD2 DNA inh 14 | UHRF1 DNA bind inactive | MBD2 confirm inactive
CC(=O)c1sc2nc(-c3ccco3)ccc2c1N	UHRF1 MBD2 ctr 91.6, PRMT1 inh 51.6, MBD2 DNA inh 45.1 | UHRF1 DNA bind 28.1 | MBD2 confirm inactive
COc1ccccc1NC(=O)c1cccc(S(=O)(=O)N2CCN(c3ccccc3)CC2)c1	none (no result: PfM18AAP inh)
CN(CC(=O)Nc1ccccc1Cl)C(=O)c1cccc(-n2cccc2)c1	none (no result: PfM18AAP inh)
Cc1ccc(C(=O)NCc2ccc3c(c2)OCO3)c(C)c1	none
COc1ccc(/C=N\NC(=O)Cc2cccn2C)cc1OCc1ccccc1	none (no result: PfG6PD inh, PfM18AAP inh)
COCCn1c(C)cc(C(=O)COC(=O)c2cc3c(s2)CCC3)c1C	MBD2 DNA inh 16 | UHRF1 DNA bind 23 | MBD2 confirm 19
O=c1oc(-c2ccccc2)nc2sc3c(c12)CCC3	UHRF1 MBD2 ctr 46, MBD2 DNA inh 18 | UHRF1 DNA bind 26 | MBD2 confirm 15
N=C1C=CC(=C(c2ccc(N)cc2)c2ccc(N)cc2)C=C1	none (no result: PfM18AAP inh)
C=CCN1C(=O)[C@@H](CC(=O)NCCCOC)[C@]2(C(=O)OCC)CCCCC/C=C/12	none (no result: PfG6PD inh, PfM18AAP inh)
CN(C)Cc1c(C(C)(C)O)[nH]c2cc(F)ccc12	none (no result: PfG6PD inh, PfM18AAP inh)
Clc1ccc(-n2c(SCc3cccc4ccccc34)nnc2-c2ccccn2)cc1	none (no result: PfG6PD inh, PfM18AAP inh)
CCC1S/C(=N/C(=O)NC2CCCCC2)NC1=O (stereo not drawn)	none
O=C1ON=C(c2ccccc2)/C1=C/c1ccc(-c2ccccc2[N+](=O)[O-])o1	none
Cc1nc2oc3c(NCc4ccccn4)ncnc3c2c2c1COC(C)(C)C2	none
COCCCNC(=O)CCc1c(C)c2cc3c(C)coc3cc2oc1=O	MBD2 DNA inh 13 | UHRF1 DNA bind inactive | MBD2 confirm inactive
COCCN(CCOC)C(=O)[C@H](CCc1ccccc1)NC(=O)[C@H]1O[C@@H](n2cnc3c(N)ncnc32)[C@H](O)[C@@H]1O	none (no result: PfG6PD inh, PfM18AAP inh)
C[C@@H]1CN([C@@H](C)CO)C(=O)CCCn2cc(nn2)CO[C@H]1CN(C)C(=O)CCC(F)(F)F	none (no result: PfG6PD inh, PfM18AAP inh)
COC(=O)[C@]12C[C@H](CC(=O)NCc3cccc4ccccc34)C(=O)N(CCC3=CCCCC3)C1=C[C@H](COCc1ccccc1)O[C@@H]2C	none (no result: PfG6PD inh, PfM18AAP inh)
O=C(CCSc1nc(-c2ccco2)cc(C(F)(F)F)n1)NCc1ccccn1	MBD2 DNA inh 24.1 | UHRF1 DNA bind inactive | MBD2 confirm inactive
Cc1cc(=O)[nH]c(SCC(=O)Nc2ccc(Cl)cc2)n1	none (no result: PfG6PD inh, PfM18AAP inh)
COc1cc(C(=O)NC2CCN(C)CC2)ccc1Nc1ncc2c(n1)N(C1CCCCC1)CCC(=O)N2C	UHRF1 MBD2 ctr 37, MBD2 DNA inh 24 (no result: PfM18AAP inh) | UHRF1 DNA bind 30 | MBD2 confirm 28
COc1ccc(N=Cc2ccc[nH]2)cc1	MBD2 DNA inh 22 | UHRF1 DNA bind inactive | MBD2 confirm inactive
Cc1cc(C2C(=O)c3ccccc3C2=O)c(C)c(C)c1C	none
Cc1oc2ccc(O)cc2c1C(=O)c1ccc(Br)cc1	MBD2 DNA inh 16 (no result: PfM18AAP inh) | UHRF1 DNA bind inactive | MBD2 confirm inactive
